Source: PubChem
Rows were chosen to be rich in hits. Some 31% of all compounds tested hit in one or more screens of this group.
CYP2C19 act: human CYP2C19 activators, primary screen, biochemical, luminescence; recombinant CYP2C19, luciferin-H EGE luminescence; stronger effect = higher value; 0 = fully inhibited enzyme, 1 = untreated enzyme; 96,000 tested, under 10 active; activation factor at 5 µM; Cytochrome P450 2C19 (Homo sapiens), P33261;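 active means activation factor of at least 2 at 5 µM in the primary screen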
Target sequence (P33261 whole entry, looked up): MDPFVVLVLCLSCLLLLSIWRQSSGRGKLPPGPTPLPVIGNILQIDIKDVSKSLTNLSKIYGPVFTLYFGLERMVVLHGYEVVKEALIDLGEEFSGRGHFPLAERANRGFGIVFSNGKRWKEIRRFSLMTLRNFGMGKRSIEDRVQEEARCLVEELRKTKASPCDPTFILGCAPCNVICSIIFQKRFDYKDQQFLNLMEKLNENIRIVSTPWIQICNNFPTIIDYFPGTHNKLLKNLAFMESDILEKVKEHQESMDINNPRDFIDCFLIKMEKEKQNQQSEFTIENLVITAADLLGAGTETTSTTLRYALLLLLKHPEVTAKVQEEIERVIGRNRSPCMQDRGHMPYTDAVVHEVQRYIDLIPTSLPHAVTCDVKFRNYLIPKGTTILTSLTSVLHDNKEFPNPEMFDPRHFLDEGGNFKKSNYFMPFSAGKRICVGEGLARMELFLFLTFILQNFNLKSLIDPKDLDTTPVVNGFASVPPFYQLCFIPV
CYP2C9 inhib: blockers of cytochrome P450 2C9 activity – biochemical, luminescence, ADME assay, primary screen; P11712; AID 777, 2007; inhibition, % at 5 µM; CYP2C9 Supersomes, luciferin-H conversion; 96,000 compounds, 20% hits;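 active means blocking of liver enzyme CYP2C9 beyond about 50% at 5 µM, limit read from the data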
CYP2C19 inh: blockers of cytochrome P450 2C19 activity – biochemical, luminescence, ADME assay, primary screen. P33261. CYP2C19 Supersomes, luciferin-H EGE luminescence, 30 min. inhibition, % at 5 µM. 96,000 compounds, 21% hits;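 active means CYP2C19 inhibition above a set limit at 5 µM in the primary screen, cut at about 50% in these data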
CYP2C9 activ: human CYP2C9 activators, primary screen, biochemical, luminescence; AID 1024, 2008; 96,000 compounds, 1.4% hits; Cytochrome P450 2C9 (Homo sapiens), P11712; activation factor at 5 µM; recombinant CYP2C9, luciferin-H conversion; stronger effect = higher value; factor 1 = untreated enzyme, 0 = blocked;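 active means activation factor of 2 or more for CYP2C9 at a 5 µM dose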
PLAP act: PLAP enzyme activators, biochemical, luminescence, HTS; Alkaline phosphatase, placental type (Homo sapiens), P05187; purified PLAP enzyme, luminescent substrate read-out; stronger effect = higher value; activation fold at 20 µM; 96,000 compounds, 1.2% hits; in the data active means activation fold above about 2
A number is an active result; – = inactive.

SMILES | CYP2C19 act | CYP2C9 inhib | CYP2C19 inh | CYP2C9 activ | PLAP act
CC(=O)Nc1ccc(SCC(=O)c2cc(C)n(C)c2C)cc1 | – | – | 79 | – | –
Cc1ccc(/C=N/n2c(COc3ccccc3)n[nH]c2=S)s1 | – | 77 | – | – | –
COc1ccc(C(=O)COC(=O)CCn2nnc(-c3cccc(O)c3OC)n2)cc1 | – | – | – | – | –
Cc1cc(C)nc(N2CCC(C(=O)Nc3ccc4c(c3)CCC4)CC2)n1 | – | – | – | – | –
COc1cccc(-c2nnc3sc(-c4cccs4)nn23)c1 | – | – | – | – | –
CS(=O)(=O)N1CCN(C(=O)c2cc(-c3ccccc3)nc3ccccc23)CC1 | – | – | – | – | –
CCCCc1nnc(NC(=O)C(C)Sc2nc(N)cc(=O)[nH]2)s1 (configuration not stated) | – | – | – | – | –
COc1cccc(C(=O)N2CCN(Cc3ccc4c(c3)OCO4)CC2)c1OC | – | – | – | – | –
CCN(CC)c1ccc(NC(=O)c2ccco2)cc1 | – | – | – | – | –
Cc1ccc(C(=O)CCC2CCCCC2=O)cc1 (configuration not stated) | – | – | 84 | – | –
Cc1cc(C)cc(OCC(=O)Nc2nonc2NC(=O)COc2cc(C)cc(C)c2)c1 | – | 64 | – | – | 2.3
CCC(C)C(=O)Nc1cc(C(=O)OC)cc(C(=O)OC)c1 (configuration not stated) | – | 61 | – | – | –
Cc1cc(=O)[nH]c(Cc2ccc(OC(C)C)cc2)n1 | – | – | – | – | –
COc1ccc2nc(SCC(=O)Nc3ccc(S(=O)(=O)N4CCCC4)cc3)c(C#N)cc2c1 | – | 91.1 | – | – | –
COc1ccccc1Cn1c(=O)c2ccccc2n2c(SCc3csc(C)n3)nnc12 | – | – | 57 | – | –
CCOC(=O)C1=C(C)N(C)C(=O)C1CC(=O)O (configuration not stated) | – | – | – | – | –
Cc1ccc(N2C(=O)CSC2c2ccc3c(c2)OCO3)cc1 (configuration not stated) | – | 69 | 100 | – | –
CCn1c(-c2ccc(F)cc2)cnc1SCC(=O)N1CCCCC1C (configuration not stated) | – | – | 63 | – | –
O=S(=O)(NCC(c1cccnc1)N1CCN(c2ccccc2)CC1)c1cccs1 (configuration not stated) | – | 71 | 92 | – | –
CN(CC(=O)Nn1cnnc1)S(=O)(=O)c1cc(Cl)ccc1Cl | – | 87 | 81 | – | –
CCN(CC)S(=O)(=O)c1ccc(OC)c(NC(=O)CSc2ccccc2)c1 | – | 89 | – | – | –
Cc1cc(OCC(=O)Nc2ccc(F)c(F)c2)nc(C(C)C)n1 | – | – | 73 | – | –
Fc1ccc(C2CC(c3ccco3)=NN2c2ccccc2)cc1 (configuration not stated) | – | – | – | – | –
Brc1ccc(-c2noc(COc3ccc4c(c3)CCC4)n2)o1 | – | 64 | – | – | –
CN(Cc1ccccc1)S(=O)(=O)c1ccc(NC(=O)C2CCCO2)cc1 (configuration not stated) | – | 54.6 | – | – | –
SMILES | CYP2C19 act | CYP2C9 inhib | CYP2C19 inh | CYP2C9 activ | PLAP act
Cc1ccccc1-n1c(Cc2cccs2)n[nH]c1=S | – | – | – | – | –
O=c1c(Cl)c(N2CCCCC2)cnn1-c1nc2ccccc2[nH]1 | – | – | 62.3 | – | –
CCCc1cc(C(N)=O)c(NC(=O)c2cc(C)on2)s1 | – | 64 | – | – | –
CCOC(=O)N1CCN(S(=O)(=O)c2cc(Br)cc3c2N(C(=O)CC)CC3)CC1 | – | – | – | – | –
CC1CCc2cc(F)ccc2N1C(=O)CN1C(=O)c2ccccc2C1=O (configuration not stated) | – | – | – | – | –
CCCC(C)NCC(=O)Nc1ccccc1-c1ccccc1 (configuration not stated) | – | – | 65 | – | –
Cc1nn2c3c(cnc2c1-c1ccc(Cl)cc1)C(=O)CC(c1ccco1)C3 (configuration not stated) | – | – | – | – | –
O=C(N/N=C/c1cccc(C(F)(F)F)c1)C1CCN(c2ncc(C(F)(F)F)cc2Cl)CC1 | – | – | – | – | –
COC(=O)c1ccc(NC(=O)C(C)Oc2ccccc2)cc1 (configuration not stated) | – | 84 | – | – | –
O=C1CCCN1C(=O)CCC(=O)N1CCCC1=O | – | – | – | – | –
